This note sets out measurements from PubChem BioAssay AID1347426 (Functional Genomics Laboratory (NCATS/FGL), 2020).

Hit rate of the full screen: of about 31,000 sequences, about 1,400 (4.5%) were called active.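 Rule for the calls: active = median seed-adjusted z-score above 1 or below -1; inactive = the rest.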 Many of the other results were omitted from the sample, so actives are more common in it than they were.

The experiment is described as follows: Novel Modifiers of Survival Motor Neuron (SMN) Protein: Gene Identification via Genome-wide siRNA Screen.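 Note: luminescence tracks full-length SMN protein made from the SMN2 reporter.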 The following applies: HEK293T SMN2-luciferase reporter, siRNA knockdown, 72 h; actives lie on both sides. In a few lines: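 siRNA screen, 10418 genes ×3 siRNAs; 1 pmol/well, lipid reverse transfection into HEK293T SMN2-luc reporter line. 72 h, 37 °C, 5% CO2; ONE-Glo readout. Data: neg-ctrl normalized, log10, MAD; hit = MAD >1.0 or < -1.0.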
Background: Reporter assays use an easily measured gene product as a stand-in for the process of interest.
Take UGGAGUAUCCUAUCAUGUATT against MGST3: the median seed-adjusted z-score was -0.0509 (inactive). As to AAGAAGAAGUGGACACUGATT against FGFRL1, the median seed-adjusted z-score is -0.111 (inactive). Turning to GCGGGACAGAAGUUAGAUATT against HCCS, the median seed-adjusted z-score is 0.00254 (inactive). For CCAUCACCGUUGAUGACAATT against JAK1 the value was 0.0199 (inactive).

Turning to GUUCCUCACUUAUCGCUAUTT against ADAMTSL3, the median seed-adjusted z-score is -0.0419 (inactive). For CAUUUAUGACAAUCGGAUATT against OGT the value was 0.411 (inactive).

GCCUCUACAGCAGAAGAAATT against LAMB2: the median seed-adjusted z-score is 1.12 (active).

With CAAGAGUCUCUUUAAGGAATT against ACTL8, the median seed-adjusted z-score is 0 (inactive). The same measure for GCUUUAUGCUGCUAAGGCATT against PGD: -1.55 (active). As for CGAAAACAGGAGAUCAUUATT against CAMK2G, the median seed-adjusted z-score was -0.107 (inactive). In the case of CCUCGAGGAGAUUAACAAATT against NPEPL1, the median seed-adjusted z-score was 1.12 (active).

For the sequence GGAUCGGUAUGUAGCAAUATT against HTR2C, the median seed-adjusted z-score is -0.115 (inactive). The same measure for CGACUUGUUGUAUAAGUAUTT against DYNC1LI2: -0.491 (inactive); for GGUUUCAACUGGACUUCUATT against MFSD5: 0.205 (inactive); for GGCGAACAGUUCUACAUGUTT against IFT57: -1.1 (active). The same measure for AGCUCAACCGGUUUAAUAATT against SLC9A1: 0 (inactive); for GAUAUUUGAUUGAUGUAGATT against DUSP11: -0.0184 (inactive); for GGACAAAACUCCUCUCUAUTT against MED27: -1.62 (active). For GUAUCAUGGAUGGAAAAGATT against ASRGL1 the value was 0 (inactive). In the case of CAACAACAAUCAUAGCUGATT against SSBP1, the median seed-adjusted z-score is -0.456 (inactive). For the sequence CAACUGCUACCUUAGCAUATT against RNF133, the median seed-adjusted z-score was 0 (inactive).

GUCACGUCUUGAUACCUCUTT against ACAD8: the median seed-adjusted z-score was 1.06 (active).

For GCUCAUCUGGAUAACCUGATT against ZNF513, the median seed-adjusted z-score was -0.0616 (inactive). As for GGACAAAGACUGUCGCCUATT against DHX35, the median seed-adjusted z-score was -0.066 (inactive).

In the case of AGAAUUCUUCGAUCACAAATT against KCNMB3, the median seed-adjusted z-score was 0.513 (inactive).

For GGAAUUCGAUGGGAACUUUTT against CACHD1, the median seed-adjusted z-score is 0.119 (inactive). The same measure for GGCUUAAAGACAUUGAACATT against KLHL1: 0.067 (inactive); for GGAAAUCUCGUGAUUUUCATT against TEAD1: 1.31 (active); for AGUGCAUGGUUGCAGCUGATT against RNF144A: -0.185 (inactive). For GGCUACCUGCAUUCACUGATT against SGK1, the median seed-adjusted z-score is -0.659 (inactive). For GAAUGUCCCUUUAACUGCATT against NFXL1 the value was 0.118 (inactive). For CAGUGUGGAUACUAAUAAATT against PMVK the value was 0.269 (inactive); for GGAGUUCAUCAAUAUGAAUTT against MLF1, 0.258 (inactive); for CAGGUCGACUGAUAGAUCATT against DDX42, -2.13 (active). On to GCAUCAUCUCAGCACCAGATT against SLC5A12, for which the median seed-adjusted z-score is 0.279 (inactive). On to GAUGAUACCAGGCAUAUAATT against USP15, for which the median seed-adjusted z-score is -0.405 (inactive). For AGAACGUGCUCUUCGCUCATT against PRKAR1B the value was -0.0406 (inactive); for GCCUAUCAGGAUCCCAGCATT against RIN1, -0.0694 (inactive). With CCACAUUGGUUACCACUAATT against ITGAV, the median seed-adjusted z-score is 1.17 (active). For GAAGCUACAGAAUCUGGAATT against ARFGAP2 the value was 0.0672 (inactive); for GGAGGACGGCUUCUACGAATT against KCNJ9, -0.0832 (inactive); for AGUACAACCUGGUGACGCATT against ZNF710, 0 (inactive). Regarding AGCACAAGGUGGAACCGGUTT against CYGB, the median seed-adjusted z-score is -0.34 (inactive). On to GGUCUGCACUCAUCACUAUTT against MGAT4A, for which the median seed-adjusted z-score is 0.134 (inactive). The same measure for GCAAGUGACUGCUAUCAAUTT against GRIA2: -1.02 (active); for GACCUUACGAGGUUUCUAATT against TSNAX: 0.514 (inactive). For CCAGGGAUAUGAUUGACAATT against SERPINE2 the value was 0.0144 (inactive). For GAAUAUGAGUACCUAGAUUTT against SELPLG the value was 0.0378 (inactive); for CAGGUAUUGUGGAAAGUAUTT against ADH4, -0.0991 (inactive). In the case of GCUCGGACUUCAACAACUATT against PPAP2C, the median seed-adjusted z-score is -1.12 (active). Consider GCCUACAAGCAGAUUCAAATT against PTRH2, for which the median seed-adjusted z-score is 0.0467 (inactive). For AGUUAGAGGUAGCAUUAUATT against FZD5 the value was -0.129 (inactive); for GAGUUUCGCCUGCUACAGATT against CELSR3, 0 (inactive); for CAUUGAGACCUAUCUGCUATT against MYH11, 0 (inactive). For GCCGCAUCGUAGCUCGUAATT against RRAD the value was -0.267 (inactive); for CGGCCUAACUUUCAAGACATT against SDK2, 0.908 (inactive); for GGAGAUAGCUUUGCCUAUATT against RBM15B, -0.183 (inactive). The same measure for AGGGAGCAAAUGAACCUGATT against VIP: 1.52 (active); for CUCUUCACGUCUGACCUGATT against HTR6: -0.463 (inactive); for GAGCUGAUCUGUUACAAGUTT against DAK: -0.372 (inactive).

GGCAGAGCCUGACCACUUUTT against LOC100137047-PLA2G4B: the median seed-adjusted z-score was -0.022 (inactive). In the case of CACCCUGCAGGUUCCCAUATT against HSD17B14, the median seed-adjusted z-score was 0.386 (inactive).

For GCUAAGAGCUUCGUGCUGATT against LGALS1, the median seed-adjusted z-score was 0.033 (inactive). The same measure for CAACCUUCCUCGGACUAAUTT against SLC26A2: -1.25 (active). Regarding CCAUGCCCUAUGUUAAGAATT against RRM2B, the median seed-adjusted z-score is -0.128 (inactive). The same measure for CAUCAGCUUCCGCAACUUUTT against LRP3: -1.05 (active); for GAUUGUCAAUGGGUGUAUUTT against AOF1: -0.211 (inactive); for CGCUUAACAUUGGAGUUCATT against ATG7: -0.328 (inactive).

For the sequence GAGCAUGUUUUUACCCUUUTT against MGC17403, the median seed-adjusted z-score was 0.204 (inactive). For CUCUGGGAGUCACGACUUUTT against GPR37L1 the value was -0.0348 (inactive); for CAAGGUUCUUGGUUGGGUATT against ZDHHC13, -0.381 (inactive); for AGCAGAUGGUUUUCGAGAATT against COPZ2, -1.23 (active). For the sequence CCGGGAAAUUGAUUAUGCATT against SIN3B, the median seed-adjusted z-score was 0.509 (inactive).

Take GGAGUUCAUCCGUCAAGUUTT against BIRC3: the median seed-adjusted z-score was -0.644 (inactive). The same measure for ACAGAACUCGGGACCUUUUTT against H6PD: 0.069 (inactive); for GCCCGAAAGAGAAAGCGAATT against POU5F1: 0.0495 (inactive); for GCAUCAGCAUGUCGGUGGATT against ARID3A: -1.11 (active). As for CAACAUUGGAAAAUACAGATT against LAP3, the median seed-adjusted z-score was 0.0175 (inactive). On to GAUCGAUAUCUUUACAAGATT against SLK, for which the median seed-adjusted z-score was 0.0479 (inactive). The same measure for GCGGCAAGGGUUUCAAGCATT against FIZ1: 0.154 (inactive); for GCAGCAACCUUGUCAUCCATT against ZNF692: 0.556 (inactive).

Turning to GGAGAUGUAUUGGUGAGAATT against CYP3A5, the median seed-adjusted z-score is 0.0516 (inactive). For AACUUGUAUUCUUAGGUUUTT against SAR1A, the median seed-adjusted z-score is 0.0213 (inactive). Turning to GGACAUGACAGCAACCUUUTT against EGR1, the median seed-adjusted z-score is 0.0836 (inactive). For the sequence UGGUGAAAAUUACAUCUGATT against CIP29, the median seed-adjusted z-score was -1.18 (active). For GUUCCAUCUUGAUCGAGUATT against RASSF9 the value was 0.314 (inactive); for GAAUCGCAAGGAUAUGAUATT against MSH2, 0 (inactive). Regarding CCUCCUCACCAAACCCAUUTT against SLC5A1, the median seed-adjusted z-score is -0.812 (inactive). With AGUUUGUGAUAUCAUGAGATT against FRMPD2, the median seed-adjusted z-score is -0.329 (inactive). The same measure for UGAAAAACAUUAACAAGCATT against RNASE7: 1.07 (active). The same measure for AGACGGUCCUCUUUCGACATT against LOC442229: 0.183 (inactive). Regarding GGACGAGACUCAGAGUCAUTT against CD93, the median seed-adjusted z-score was -0.0879 (inactive). For CACCUUUUCUGGAUAGAGATT against DSC1 the value was -0.151 (inactive); for GAGAGAAACUGUCAGAGUATT against RNF185, -0.388 (inactive); for GCCUGGGUCAAAUACAGUATT against KLHL20, -0.0828 (inactive). Regarding ACAUGCAGCUGGUAAGGAUTT against MFSD4, the median seed-adjusted z-score was -1.89 (active). Turning to CGGUGACUCUUUAUGCACATT against PMPCB, the median seed-adjusted z-score was 0.507 (inactive).

In the case of GGACUUUGAUUGCUAGCAATT against CTRC, the median seed-adjusted z-score is -0.104 (inactive). With GGAUUACAGCAGGUGCAGATT against MED8, the median seed-adjusted z-score is -1.61 (active). For CCGAAUCAUUAUGCACCAATT against OCLN the value was 0.232 (inactive). With UGGGUUGGAUGAUACCUUATT against GATA5, the median seed-adjusted z-score was 0.15 (inactive).

GCCUGUAAGUUAUUAAAGATT against ARL4D: the median seed-adjusted z-score is -0.523 (inactive).

Take GCUACUUACAGGUACCGUATT against PDCD11: the median seed-adjusted z-score was -0.335 (inactive). ACAACUUCAUAUCCAGCUUTT against ISLR2: the median seed-adjusted z-score was 0.263 (inactive). In the case of UGUGGAGAAUGACUACAUATT against SPRY4, the median seed-adjusted z-score was -1.23 (active).

CAUCAGGAAUUACGGGACATT against GPR123: the median seed-adjusted z-score is 0 (inactive). As for GAACUAAGCACUACUCUAATT against DRP2, the median seed-adjusted z-score is -0.0555 (inactive). The same measure for AAGGGAAAGUGUACUGGUATT against MMP23B: 0.288 (inactive).

GCAGAUCCAUCAACUACGATT against UBR4: the median seed-adjusted z-score is 0.602 (inactive).
